Measured values reported in patent publication US20220289795, “EFFICIENT METHOD FOR PREPARING PPR PROTEIN AND USE OF THE SAME” (EditForce, Inc., published 2022).

Molecular target: T1, NL_v2_PPR7 (Artificial Sequence)
T1 chain: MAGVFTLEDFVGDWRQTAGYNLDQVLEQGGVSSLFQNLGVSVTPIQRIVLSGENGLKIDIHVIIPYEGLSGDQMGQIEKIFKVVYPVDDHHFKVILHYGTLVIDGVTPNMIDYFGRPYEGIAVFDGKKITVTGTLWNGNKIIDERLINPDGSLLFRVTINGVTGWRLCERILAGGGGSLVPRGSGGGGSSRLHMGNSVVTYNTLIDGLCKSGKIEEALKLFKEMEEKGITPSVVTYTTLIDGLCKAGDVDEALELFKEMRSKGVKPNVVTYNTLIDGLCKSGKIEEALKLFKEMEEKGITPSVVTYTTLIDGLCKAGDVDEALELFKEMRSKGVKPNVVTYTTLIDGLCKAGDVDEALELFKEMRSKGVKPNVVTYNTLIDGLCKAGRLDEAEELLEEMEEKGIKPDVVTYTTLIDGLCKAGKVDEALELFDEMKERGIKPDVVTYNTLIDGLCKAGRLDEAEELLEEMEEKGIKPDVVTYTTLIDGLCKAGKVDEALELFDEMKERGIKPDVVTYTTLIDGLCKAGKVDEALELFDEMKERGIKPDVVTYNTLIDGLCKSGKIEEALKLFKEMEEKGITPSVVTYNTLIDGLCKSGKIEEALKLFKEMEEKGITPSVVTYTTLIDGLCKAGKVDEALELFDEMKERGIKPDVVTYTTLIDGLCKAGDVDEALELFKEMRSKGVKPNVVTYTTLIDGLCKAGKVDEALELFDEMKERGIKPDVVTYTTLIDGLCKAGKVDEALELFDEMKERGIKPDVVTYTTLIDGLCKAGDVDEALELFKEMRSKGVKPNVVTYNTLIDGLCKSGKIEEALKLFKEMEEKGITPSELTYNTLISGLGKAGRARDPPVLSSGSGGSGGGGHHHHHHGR
Assay: RPB-ELISA
Settings: tags: N-terminal luciferase, C-terminal 6xHis; label: 5'-biotin; ssRNA
Experimental: RNA probes consisting of a designed 30-base sequence containing 18 bases of the target sequence and modified by biotinylation at the 5′ end (RNA_1, RNA_2, RNA_3, RNA_4, and RNA_5, SEQ ID NOS: 61 to 65) were synthesized (Grainer). To a streptavidin-coated plate (Thermo fisher), the 5′-end biotinylated RNA probes were added, reaction was allowed at room temperature for 30 minutes, and the plate was washed with a lysis buffer (20 mM Tris-HCl, pH 7.6, 150 mM NaCl, 5 mM MgCl₂, 0.5% NP-40, 1 mM DTT, 0.1% BSA). For background measurement, wells to which RNA was not added, but 100 μL of the lysis buffer, 1 μL of 100 mM DTT, and 1 μL of 40 unit/4 RNase inhibitor (Takara, 2313A) were added were also prepared. Then, 200 μL of a blocking buffer (20 mM Tris-HCl, pH 7.6, 150 mM NaCl, 5 mM MgCl₂, 0.5% NP-40, 1 mM DTT, 1% BSA) was added, and the plate surface was blocked at room temperature for 30 minutes. Then, 100 μL of E. coli lysate containing luciferase-fused PPR protein having a luminescence level of 1.5×10⁸ LU/μL was added to each well, and the binding reaction was allowed at room temperature for 30 minutes. The well was washed 5 times with 200 μL of a washing buffer (20 mM Tris-HCl, pH 7.6, 150 mM NaCl, 5 mM MgCl₂, 0.5% NP-40, 1 mM DTT). […] The background (luminescence signal value obtained with adding the PPR protein and without adding RNA) was subtracted from the luminescences of the samples to which a solution containing each RNA and PPR protein was added, and the obtained values were used as the binding powers between the PPR protein and RNA.
By using the v2 motif, PPR proteins for 23 kinds of target sequences (T_1 to T_3, and T_5 to T_24, SEQ ID NOS: […]) were prepared (NL_v2_PPR1 to 3, and NL_v2_PPR5 to 24, SEQ ID NOS: 56 to 58 and 70 to 88), and RPB-ELISA was used to analyze bindings of all the combinations. The experimental method was the same as that used in Example 3.

Point of comparison: GUCAGAGGGUUCUGGAUU, binding signal 21.1 log2 luminescence. Against it:
- GGUUAGAGAUACAGUGUG — lower, 20.6 log2 luminescence
- GGUGGUGAGGCCCUGGGC — higher, 21.4 log2 luminescence
- GACUCAGGAAUCGGCUCU — lower, 20.5 log2 luminescence
